These results are taken from PubChem BioAssay AID1704 (The Scripps Research Institute Molecular Screening Center, 2009).

Structures are written as SMILES. Some of the results follow. Values without a mark were called inactive. The source made the active and inactive calls.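 The calls were made as follows: active = inhibition above the mean of stimulated solvent-only control wells plus 3 SD (cut at about 22% in these data); inactive = the rest.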

The experiment can be described thus: blockers of isoproterenol-driven CNG channel signal – cell-based, HEK293-CNG parental, membrane potential fluorescence, Y1 set, counter-screen for NPY-Y1 potentiator/agonist project (AID 1704).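 Also: 0% = isoproterenol-stimulated DMSO wells and 100% = unstimulated DMSO wells.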 The conditions noted are these: isoproterenol cAMP, at 3.6 µM, stronger effect = higher value.
For the molecule `Cc1cccc(OCC(O)CN2CCN(CCN3C(=O)c4cccc5cccc(c45)C3=O)CC2)c1C` (stereo unspecified), the inhibition (in general, the drop in the measured response relative to a control, in per cent) is 51.3% (active). For `COC(=O)c1sc(-c2ccc(C(C)(C)C)cc2)cc1NC(=O)/C=C/C(=O)O` the value was 24.5% (active); for `CCn1c2ccccc2c2cc(NC(=O)Nc3ccc([N+](=O)[O-])cc3C)ccc21`, 16.4%. To `CC1=C/C(=N\OS(=O)(=O)c2ccccc2)C=CC1=O` belongs 16.7%; to `CN1C(=O)c2ccccc2C(C(=O)NCCCN2CCCC2)C1c1c[nH]c2ccccc12` (stereo unspecified), -0.85%; to `O=[N+]([O-])c1cc(Cl)cc(/C=N/NC(=S)Nc2cc(S(=O)(=O)N3CCOCC3)ccc2Cl)c1O`, 66.5% (active). For `O=C(Nc1ccccc1C(F)(F)F)c1cc(-c2ccc(O)cc2)on1` the value was -10.9%; for `N#Cc1ccc(C(=O)Nc2nc(-c3cccs3)c(C(=O)C(F)(F)F)s2)cc1`, -18.5%; for `CSc1nc(-c2ccco2)nn1C(=O)c1ccccc1Cl`, 12.3%.

As for `O=C1/C(=C/c2coc3ccc(O)cc3c2=O)SC(=S)N1c1ccccc1`, the inhibition was 11.7%. To `Cc1ccccc1NCC(=O)N/N=C\c1ccc([N+](=O)[O-])s1` belongs 33.8% (active); to `O=C(Nc1ccc2c(c1)CCC2)c1cccc(S(=O)(=O)Nc2ccccc2Cl)c1`, 7.5%; to `O=C(c1cccs1)N1CCN(C(=O)N2CCOCC2)CC1`, 1.33%. To `COCCn1nnnc1C(c1ccccc1Cl)N1CCN(c2ccccc2OC)CC1` (stereo unspecified) belongs -5.71%; to `COC(=O)c1ccc(NC(=O)CN(c2ccc(C)cc2)S(=O)(=O)c2c(C)n[nH]c2C)cc1`, 36.6% (active); to `CC(=O)c1ccc(NC(=O)C2CC(=O)Nc3nc4ccccc4n32)cc1` (stereo unspecified), 32.8% (active).
